Test results from PubChem BioAssay AID651718 (The Scripps Research Institute Molecular Screening Center, 2012).
About 2,700 (0.75%) of roughly 360,000 compounds were called active. No stated cut-off is given here; in the data, active means inhibition above about 4.5%; inactive means the rest. What follows is part of a selection rich in actives, with near analogues and random picks from the rest.

The compounds below were run on Methionine sulfoxide reductase A (Bos taurus) (assay: bovine MsrA enzyme inhibitors, primary screen, biochemical, absorbance, HTS (AID 651718;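 further: 0% = vehicle wells with enzyme and 100% = reference inhibitor wells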)). Settings: purified bovine MsrA, absorbance read-out; at 15.5 µM; stronger effect = higher value.

inhibition, inactive:
CCC(Cc1ccccc1)NS(=O)(=O)c1ccc2c(c1)NC(=O)CS2 (stereo not given) -0.21%
CC(=O)N1N=C(c2ccccc2)OC1c1cccnc1 (stereo not given) 0.4%
COc1ccc(S(=O)(=O)N(C)CC(=O)N2CCCC2)cc1Cl -0.26%
COC(=O)[C@]12C[C@H](CC(=O)NCc3ccc(OC)c(OC)c3)C(=O)N(Cc3ccccc3)C1=C[C@H](C(C)C)O[C@@H]2C1CC1 0.87%
O=C(NS(=O)(=O)c1cccs1)[C@H]1O[C@@H](n2ccc(=O)[nH]c2=O)[C@H](O)[C@@H]1O -0.74%
CCc1c(-c2ccccc2OC)ncn1CCc1ccccc1OC 0.48%
COc1ccc(/C=N/N(C)C2=NS(=O)(=O)c3ccccc32)cc1OC 1.42%
Cc1ccc(NC(=O)CC2S/C(=N/N=C3\CCCc4ccccc43)NC2=O)cc1 (stereo not given) -0.26%
C[C@@H]1CN([C@H](C)CO)C(=O)CCCn2cc(nn2)CO[C@H]1CN(C)C(=O)Nc1ccc(N2CCCCC2)cc1 0.88%
CCOC(=O)/C=C/c1ccccc1O 1.24%
COC(=O)N1Cc2ccnnc2CC1c1ccccc1Br (stereo not given) -0.9%
O=c1[nH][nH]c2c1[C@H](c1ccc(Cl)cc1)O[C@H](CCc1ccccc1)C2 -0.84%
CCN(CC)c1ccc(C(=O)N/N=C(\C)c2cccc(OC)c2)cc1 1.78%
O=C(CCC(=O)N/N=C/c1ccc(Br)o1)N/N=C/c1ccc(Br)o1 1%
COc1ccc(S(=O)(=O)N2CCCCCC2)cc1NC(=O)Cc1ccc(OC)c(OC)c1 -0.53%
CSc1nc2c(c(=O)[nH]1)C(c1cccc(Cl)c1Cl)CC(=O)N2 (stereo not given) -1.13%
CC1=NNC(=O)C1CCC(=O)N/N=C\c1ccc(Cl)c(Cl)c1 (stereo not given) 0.26%
Cc1ccc(NNC(=O)c2cccs2)cc1Cl -0.8%
COc1cccc(CNC(=O)[C@H]2CCCN2C(=O)[C@H]2CCCN2C(=O)c2ccc(F)cc2)c1 -0.32%
Cc1ccc(NC(=O)N2c3ccccc3SC2c2ccco2)c(C)c1 (stereo not given) -0.74%
O=C1Nc2ccccc2C1=NN=Cc1ccco1 0.16%
C[C@H]1CN([C@@H](C)CO)C(=O)CCCn2nncc2CO[C@@H]1CN(C)C(=O)Nc1ccc(N2CCN(C)CC2)cc1 -0.42%
CC1(C(=O)NCc2ccccc2)CN(S(C)(=O)=O)CC(=O)N1CC(F)(F)F (stereo not given) -0.74%
CCCN(CC(=O)Nc1ccccc1OC)C(=O)CCC(=O)c1ccc(F)cc1 -0.69%
COC(=O)C1=C(C(=O)OC)C2C=C(C(C)C)C1C(=O)C2(C)O (stereo not given) 0.16%
Cc1c(C=O)c2ccccc2n1CC(=O)O 2.23%
C#CCN([C@@H](C)C(=O)OCC)S(=O)(=O)c1ccc(Br)cc1F -0.88%
C=CC[C@]12C[C@@]3(O[C@H](c4ccc(C(F)(F)F)cc4)N=C3C[C@H](c3ccc(OC)cc3)[C@H]1C)N(C1CCN(Cc3ccccc3)CC1)C2=O 0.32%
Cn1nc(C(=O)OCC(=O)N(Cc2ccccc2)C(C)(C)C)c2ccccc2c1=O -1.57%
Cc1ccc2nc(-c3ccc(CN4CCC(n5cc(-c6ccccc6)[nH]c5=O)CC4)cc3)c(-c3ccccc3)nc2c1 1.47%
CCc1ccc(Oc2coc3cc(OC(=O)c4cc5ccccc5oc4=O)ccc3c2=O)cc1 1.04%
Cc1ccc(-c2noc(CC(c3ccccc3)c3ccccc3)n2)cc1 0.66%
O=C1[C@@H](c2ccccc2)[C@@H](c2ccccc2)N1c1ccccc1 0%
COc1ccc(-c2ccc3c(n2)CCCN3S(=O)(=O)c2ccc(C)cc2)cc1 1.35%
CCCCOCC1CN(CCCC)S(=O)(=O)c2c(Oc3ccc(F)cc3)cccc2O1 (stereo not given) 0.09%
CCCCOC(=O)CCCc1ccc([N+](=O)[O-])cc1[N+](=O)[O-] 4.36%
COc1ccc(C)cc1NC(=O)CNCc1cccs1 1.1%
COC(=O)C1=C(C)N(Cc2ccc(C(F)(F)F)cc2)C(=NCc2ccc(C(F)(F)F)cc2)NC1c1cccc(Cl)c1 (stereo not given) -2.13%
CC(C)(C)C(c1nc2ccccc2[nH]1)n1c(Cc2csc3ccccc23)nc2ccccc21 (stereo not given) -0.41%
Cc1ccc(C(=O)NC2CCCC(C)C2C)cc1S(=O)(=O)N1CCCCC1 (stereo not given) -0.29%
COc1ccccc1C1=CC(=O)C[C@H](c2ccc(F)cc2)C1 1.16%
CC(=O)C1=C(C)NC(C)=C(C(C)=O)C1c1cn(-c2ccccc2)nc1-c1cccs1 1.65%
C[C@H](CO)N1C[C@H](C)[C@@H](CN(C)C(=O)Nc2ccccc2F)OCc2cn(nn2)CCCC1=O -1.47%
Brc1ccc(COCCc2cn(Cc3ccccc3)c3ccccc23)cc1 -0.08%
NC(=O)c1ncn([C@@H]2O[C@H](C(=O)O)[C@@H](O)[C@H]2O)n1 0.08%
Cc1noc(C)c1NC(=O)Nc1ccc2c(c1)C(=O)N([C@H](C)CO)C[C@H](C)[C@H](CN(C)Cc1ccncc1)OCCCC[C@@H](C)O2 -0.23%
COC(=O)CSc1nnc(NC(=O)CCc2ccccc2)s1 0.95%
COc1ccc(CN2CCNC(=O)C2CC(=O)N(C)Cc2ccccn2)cc1OC (stereo not given) -0.62%
C[N+](C)(C)CCOP(=O)([O-])OC[C@H](O)CO 0.34%
Cc1ccc(S(=O)(=O)Oc2ccc(/C=N/NC(=O)c3c(Cl)cnn3C)cc2)cc1 0.98%
CC(=O)C1=C(C)N(Cc2ccc(Cl)cc2)C(=S)NC1c1ccc(F)cc1 (stereo not given) 0.08%
Cn1c(=NC(=O)c2ccco2)sc2cccc(F)c21 4.22%
CC(C)CNc1cccc2c1S(=O)(=O)N[C@H](CC(C)C)CO2 2.13%
O=C(CC(=O)c1cccnc1)c1ccccc1 2.87%
O=C(NCc1ccccc1)[C@H]1CCCN1C(=O)[C@@H]1CCCN1C(=O)c1ccc(Cl)cc1Cl -0.17%
CN1CCN(CC(=O)C23CC4CC(CC(C4)C2)C3)CC1 -0.74%
CSc1ccc(Oc2cccc3c2S(=O)(=O)N([C@H](C)c2ccccc2)C[C@@H](COCc2ccccc2)O3)cc1C 0.09%
CC(=NNC(=O)c1ccncc1)c1ccc(Cl)c(Cl)c1 -0.76%
CCN(C(=O)CSc1nnc(-c2ccncc2)o1)c1ccccc1 -1.04%
Cc1ccc(C(=O)N/C(=C/C=C/c2ccccc2)C(=O)NCc2ccco2)cc1 3.44%
Cc1ccc(N2C(=O)C3C4C=CC(CC4)C3C2=O)cc1Br (stereo not given) -0.75%
COC(=O)c1c(-c2ccc(OC)cc2)c2c(c3c4ccccc4n(S(=O)(=O)c4ccc(C)cc4)c13)C(=O)N(C)C2 1.59%
NC(=O)C1(Nc2ccc([N+](=O)[O-])cc2)CCCC1 1.4%
O=C(O)Cn1cnc2c(NCc3ccccc3)ncnc21 0.37%
COc1cc(C=NC2CCCCC2)ccc1O 3.96%
COc1ccc(CCNC(=O)CCc2ccccc2O)cc1OC -1.41%
O=C(O)c1ccc(NN=CC2=C(N3CCOCC3)/C(=C/c3ccccc3)CC2)cc1 2.43%
Cc1cc(Br)cn2c(Cc3ccccc3C(F)(F)F)c(-c3ccc(C#N)cc3)nc12 -0.24%
O=C1CN(C(=O)COc2c(Cl)cccc2Cl)c2ccccc2N1 -0.91%
CC(C)CC(CCc1ccccc1)OS(N)(=O)=O (stereo not given) 0.27%

inhibition, active:
COc1ccc(/C=C(/NC(=O)c2ccco2)C(=O)Nc2ccc(C(C)=O)cc2)cc1 6.24%
CCn1cc(/C=C(\NC(=O)c2ccc(C)cc2)C(=O)NCCN2CCOCC2)c2ccccc21 4.67%
COc1ccc(CC(=O)c2ccc(O)cc2O)cc1OC 5.45%
Cc1ccccc1C(CC(=O)c1cccs1)C(C#N)C#N (stereo not given) 5.15%
O=C(Cc1ccccn1)c1ccc(O)cc1O 4.91%
CCC1S/C(=N/N=C/c2ccco2)NC1=O (stereo not given) 4.55%
CCOC(OCC)c1ccc(/C=C\c2nccc(N)n2)cc1 4.82%
CCOc1cc(/C=C2\SC(N3CCCCC3)=NC2=O)ccc1O 4.93%
COc1ccc(/C=N/Nc2cc(N3CCOCC3)nc(C)n2)c(OC)c1 5.8%
COc1ccc(OC)c(C2C3=C(N=c4s/c(=C\c5cccc(O)c5)c(=O)n42)c2ccccc2CC3)c1 (stereo not given) 5.07%
CC(N=Cc1nc(-c2ccccc2)oc1O)c1ccccc1 (stereo not given) 5.77%
Cc1ccc(CC2(C)C(=O)Nc3ccc(OC(F)(F)F)cc32)cc1 (stereo not given) 9.02%
Nc1nnnn1CC(=O)N/N=C/c1ccc(-c2cccc(Cl)c2)o1 5.41%
NC(=S)N/N=C/c1ccc([N+](=O)[O-])cc1 5.41%
Cc1occc1C(=O)N/N=C/c1ccc(-c2cccc([N+](=O)[O-])c2)o1 4.99%
